This note sets out measurements from PubChem BioAssay AID1851 (National Center for Advancing Translational Sciences (NCATS), 2009).

In all, about 16,000 compounds went through this assay and about 5,800 (36%) were called active. About 23% were inconclusive and are not listed. Some of the results follow. A number with no mark means an inactive call. Calls come from the whole dose curve; as a rule, active = well fitted curve in the direction sought with a large enough effect; inconclusive = small, poorly fitted or top-dose-only effect, or effect the other way; inactive = no such curve, though single readings can be large or run the other way.
% is set by controls: 0 for no effect and ±100 for the full control effect.

In the experiment the target is Cytochrome P450 2C19 (Homo sapiens) (UniProt P33261). Put plainly: Cytochrome panel assay with activity outcomes. The conditions noted are these: recombinant CYP, pro-luciferin dealkylation, luminescence, p450-cyp2c19; series mostly up to 57.1 µM; activity, negative = inhibition: at the top concentration.
Cytochrome P450 2C19 (Homo sapiens), sequence (P33261 whole entry, looked up): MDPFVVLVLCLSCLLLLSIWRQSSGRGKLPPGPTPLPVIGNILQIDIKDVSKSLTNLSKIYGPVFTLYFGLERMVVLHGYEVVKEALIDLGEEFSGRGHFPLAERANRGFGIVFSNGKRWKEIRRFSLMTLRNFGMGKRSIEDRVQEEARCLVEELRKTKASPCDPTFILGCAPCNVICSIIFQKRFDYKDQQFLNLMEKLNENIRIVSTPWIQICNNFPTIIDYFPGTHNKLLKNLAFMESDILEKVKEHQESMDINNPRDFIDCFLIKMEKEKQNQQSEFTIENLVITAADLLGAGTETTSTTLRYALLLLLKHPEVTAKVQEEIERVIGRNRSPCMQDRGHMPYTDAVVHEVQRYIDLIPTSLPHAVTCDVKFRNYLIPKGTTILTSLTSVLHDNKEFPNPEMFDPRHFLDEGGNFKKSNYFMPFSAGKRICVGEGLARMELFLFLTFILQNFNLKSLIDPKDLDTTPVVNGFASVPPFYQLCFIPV
In the case of `N=C(N)SCCc1ccc(CCSC(=N)N)cc1`, the “activity, negative = inhibition” value was -4%.

As to `Cc1cc(=O)c2ccccc2[nH]1`, the “activity, negative = inhibition” value was -24.5%. With `O=C(OCCN1CCCCC1)c1c[nH]c2ccccc12`, the AC50 entry is “inactive”. As for `COc1cc2c(cc1NC(=O)c1cc(-c3cccnc3)nc3ccc(C)cc13)oc1ccccc12`, the AC50 was 3.55 µM (active). `c1ccc(C(c2ccccc2)N2CCC3(CCNCC3)CC2)cc1`: the AC50 is 3.98 µM (active).

Turning to `Cc1ccc(NC(=O)c2ccc(CSc3nnc(-c4ccncc4)n3C)cc2)cc1`, the “activity, negative = inhibition” value was 8.7%. For `CCNc1ncc2nc(-c3cc(F)cc(F)c3)c(=O)n(C[C@H]3CCCO3)c2n1`, the “activity, negative = inhibition” value is -29.6%. For `C[C@@H](C(=O)Cc1ccc2ccccc2c1)[C@@H]1C[C@@]1(C)[C@@H](NP(=O)(c1ccccc1)c1ccccc1)c1ccccc1`, the AC50 result was “inactive”. `CCc1ccccc1N1C(=O)c2cccc3c(N4CCOCC4)c([N+](=O)[O-])cc(c23)C1=O`: the AC50 was 3.98 µM (active).

With `O=c1ccnc(SCc2ccc(Cl)cc2)[nH]1`, the “activity, negative = inhibition” value is -32.7% [at 11.4 µM]. As to `Cc1ccccc1OCCNC(=S)Nc1ccccc1`, the AC50 is 0.794 µM (active). Regarding `CC(C)[C@H](NC(=O)OC(C)(C)C)[C@@H](O)CC(=O)OC(C)(C)C`, the activity, negative = inhibition was -17.9% [at 11.4 µM]. `COc1cc(NC(=O)c2ccccc2)c(OC)cc1NC(=O)CN1CCN(c2ccccn2)CC1`: the concentration at half-maximal activity (AC50) was 17.8 µM (active). Regarding `COc1ccc(C(=O)NC2(C(F)(F)F)C(=O)Nc3c2c(=O)[nH]c(=O)n3CCc2ccc(OC)c(OC)c2)cc1` (configuration not stated), the “activity, negative = inhibition” value was -8.4%. Turning to `O=C(c1ccc(F)cc1)C1CCN(CCCCc2ccccc2)CC1`, the “activity, negative = inhibition” value is -26%.

On to `CC[C@@]1(O)C(=O)COc2c1cc1n(c2=O)Cc2c-1nc1cccc(C(C)C)c1c2[Si](C)(C)C`, for which the “activity, negative = inhibition” value is 27.7%. Consider `CN(C)c1ccc(-c2nc(NCCc3cnc[nH]3)c3ccccc3n2)cc1`, for which the AC50 is 1.58 µM (active).

As to `O=C(c1cc(C(F)(F)F)cc(C(F)(F)F)c1)N1CCC[C@@]2(CCN(c3ncccn3)C2)C1`, the “activity, negative = inhibition” value is 3.94%. As to `CC(C)CO/N=C1/C[C@@H](O)[C@@H](O)[C@@H]2[C@@H]3C(=O)N([C@@H](C)c4ccccc4)C(=O)[C@H]3CC[C@H]12`, the activity, negative = inhibition was -12.9% [at 11.4 µM].

In the case of `NC(=O)c1cccc(N)c1`, the “activity, negative = inhibition” value is -27.6%. In the case of `Cc1cc(/C=N\NC(=O)c2cccs2)c(C)n1-c1ccc2ncccc2c1`, the “activity, negative = inhibition” value is -70.7%. Regarding `Cc1cc(C(=O)CSc2nnc(N)s2)c(C)n1CCc1ccc(F)cc1`, the AC50 was 0.794 µM (active). In the case of `CCNc1nnc(-c2ccncc2)s1`, the AC50 was 5.01 µM (active). On to `Cc1ccc(C(c2ccc(C)o2)c2cccc([N+](=O)[O-])c2O)o1`, for which the AC50 is 3.55 µM (active).

On to `Cc1cccc(Cc2c(C)nc3nc(SCC(=O)NCc4ccco4)nn3c2C)c1`, for which the AC50 is 5.01 µM (active).

Regarding `C=CC[C@@H]1C=C[C@H](O/N=C(\C)CCN2CCc3nc(-c4ccccc4)c(-c4ccccc4)cc3C2)[C@H](CO)O1`, the activity, negative = inhibition is -25.6% [at 11.4 µM]. For the molecule `O=c1c2ccc(Cl)cc2nc(-c2cccc(C(F)(F)F)c2)n1O`, the concentration at half-maximal activity (AC50) was 14.1 µM (active).

On to `Cc1nc2c(C#N)c(C)[nH]n2c(=O)c1Cc1ccccc1`, for which the “activity, negative = inhibition” value is -16.2%. On to `O=C(c1cccc(F)c1)N1CCC2(CC1)CCN(C(c1ccccc1)c1ccccc1)CC2`, for which the “activity, negative = inhibition” value is -40.6%. Regarding `CN1[C@@H]2CC[C@H]1CC(OC(=O)c1c[nH]c3ccccc13)C2` (some centres not stated), the “activity, negative = inhibition” value was 22.9%. Still for that read-out and setting: the value for `CS(=O)(=O)N1CCC[C@@]2(CCN(C(=O)Nc3ccccc3)C2)C1` was 7.58%. For the molecule `Cc1cnc(CNc2nc(-c3ccoc3)nc3ccccc23)cn1`, the “activity, negative = inhibition” value is -27.9%. Regarding `S=C(CSc1ccccc1)Nc1cccc2ccccc12`, the AC50 was 0.794 µM (active). For the molecule `N#C/C(=C\N1CCNC1=S)C(=O)c1ccc2ccccc2c1`, the activity, negative = inhibition is -10.2% [at 11.4 µM]. As for `O=C(O)[C@H]1CCCN(CCC=C(c2ccccc2)c2ccccc2)C1`, the “activity, negative = inhibition” value is 37%. `O=C(COc1ccc(Cl)cc1)Nc1ccc(N2CCN(C(=O)c3ccco3)CC2)cc1`: the “activity, negative = inhibition” value was -27.1%. For `COc1ccc(NC(=O)c2ccc3c(=O)n(Cc4ccco4)c(=S)[nH]c3c2)c(OC)c1`, the AC50 is 4.47 µM (active). For `C[C@@H]1O[C@@H](n2cc(F)c(=O)[nH]c2=O)[C@H](O)[C@@H]1O`, the “activity, negative = inhibition” value was -13.4%.

On to `O[C@H](C[C@@H]1CCCCN1)c1ccc2c(c1)oc1ccccc12`, for which the “activity, negative = inhibition” value was -14.6% [at 11.4 µM]. Turning to `CC(C)CCN1CC(C(=O)N2CCN(c3ccc(F)cc3)CC2)CC1=O` (configuration not stated), the “activity, negative = inhibition” value is -56.6%.

As for `Cc1ccc(O)c(C(=O)c2cc(C#N)c(=O)n(-c3c(C)n(C)n(-c4ccccc4)c3=O)c2)c1`, the “activity, negative = inhibition” value was -13.2%. In general, AC50 refers to the midpoint of the concentration-response curve, whichever way the signal moves.

With `Cc1cnc(CNc2ncnc3ccc(-c4ccc(N(C)C)cc4)cc23)cn1`, the AC50 is 15.8 µM (active). On to `Cc1cc(C)c(S(=O)(=O)N2CCN(c3ccc([N+](=O)[O-])c(NCC4CCCO4)c3)CC2)c(C)c1` (configuration not stated), for which the AC50 was 3.16 µM (active). For the molecule `Cc1c(-c2c(C#N)c(N)nc3c2CCCCCC3)cnn1C`, the AC50 is 14.1 µM (active).

`COC(=O)c1cc(/C=C/c2ccccc2)on1`: the AC50 is 35.5 µM (active). As for `NS(=O)(=O)c1cc(Cl)c(Cl)c(S(N)(=O)=O)c1`, the AC50 entry was “inactive”. As for `O=C(CCn1c(=O)[nH]c2ccsc2c1=O)Nc1ccc(F)c(F)c1`, the “activity, negative = inhibition” value is -13.9%. Take `O=c1sc2ccccc2n1CCCOc1ccccc1`: the AC50 was 1.12 µM (active).

As for `COc1ccc(N2CCN(C(=O)CSc3nnc4c5cc(C)ccc5n(C)c4n3)CC2)cc1`, the half-maximal activity concentration (AC50) was 1 µM (active).

For the molecule `COc1ccc(NC(=O)N2CC[C@@]3(CCCN(C(=O)c4ccc(OC)cc4)C3)C2)cc1`, the “activity, negative = inhibition” value was -13.8%. Consider `CCOC(=O)c1c(C)nc2sc3c(=O)n(-c4ccc(C(C)=O)cc4)nnc3c2c1-c1ccc(Cl)cc1`, for which the “activity, negative = inhibition” value was -21.6%. On to `C#CCCCO/N=C1/C[C@@H](O)[C@@H](O)[C@@H]2[C@@H]3C(=O)N(C4CCCCC4)C(=O)[C@H]3CC[C@@H]12`, for which the activity, negative = inhibition was -32.2% [at 11.4 µM].

Turning to `Cc1noc(C)c1-c1nccc(Nc2ccc(F)cc2)n1`, the AC50 is 3.98 µM (active). For `Cc1nnc(NC(=O)c2oc3c(ccc4ccccc43)c2C)s1`, the AC50 is 10 µM (active). `CC(=O)N1c2c(cc(Br)cc2S(=O)(=O)NCC2COc3ccccc3O2)CC1C` (configuration not stated): the concentration at half-maximal activity (AC50) was 3.16 µM (active). Turning to `O=C(NCc1ccccc1)c1cccc(COc2cccc(Cl)c2)c1`, the AC50 was 7.08 µM (active). For the molecule `Cc1ccc(-c2nnc(-c3ccc4ccccc4c3)o2)cc1`, the “activity, negative = inhibition” value was 10.3% [at 11.4 µM]. With `O=C(CCCn1c(=S)[nH]c2cc3c(cc2c1=O)OCO3)N1CCN(c2ccccc2)CC1`, the AC50 is 10 µM (active). On to `CC(C)(Oc1ccc(Cl)cc1)C(=O)Nc1cccnc1`, for which the AC50 was 2.51 µM (active). On to `NS(=O)(=O)c1ccc(NCc2ccccc2OCc2ccccc2F)cc1`, for which the AC50 was 6.31 µM (active). The same measure, in the same setting: as for `CC(C)(CC(=O)N1CCN(c2ccc(Cl)cc2)CC1)CC1=NS(=O)(=O)c2ccccc2N1`, the figure is 7.94 µM (active); as for `CCOc1[nH]n(-c2ccccc2)c(=O)c1C=Nc1ccc(Cl)cc1`, 8.91 µM (active); as for `COc1cccc(NC(=O)c2cc(-c3cccnc3)nc3c(Cl)cccc23)c1`, 6.31 µM (active).

Regarding `COCCn1c(C)cc(C2=NNC(=Nc3ccc(F)cc3)SC2)c1C`, the AC50 was 6.31 µM (active).

For the molecule `Cc1ccc(N2CCN(CCC(=O)O)CC2)cc1`, the activity, negative = inhibition was 10.7% [at 11.4 µM]. On to `Fc1ccc(Cn2c(SCc3ccc(F)c(F)c3)nnc2C(F)(F)F)cc1`, for which the concentration at half-maximal activity (AC50) was 2.24 µM (active).

Regarding `COc1ccc(NC(=O)c2ccc(-c3ccc(-c4noc(C)n4)cc3C)cc2)cc1OCCN(C)C`, the AC50 entry is “inactive”.
